# From PubChem BioAssay (NCATS)
# Inconclusive results are not listed. Active and inactive are the calls of the source. The call rests on the fitted dose curve; in most records, active means well fitted activation curve with a large enough effect; inconclusive means small, poorly fitted or top-dose-only effect; inactive means no such curve, though single readings can be large or run the other way.
# Target: D(1A) dopamine receptor (Homo sapiens) (UniProt P21728)
# Experiment: HTS Assay for Allosteric Agonists of the Human D1 Dopamine Receptor: Primary Screen for Potentiators (AID 488982); on activity, positive = potentiation: 0% is about no effect
# Details: HEK293 T-REx D1 inducible cells, calcium flux, kinetic fluorescence; series mostly up to 8.37 µM; activity, positive = potentiation: at the top concentration
# From the text: Dopamine receptors (DARs) are involved in the etiology and/or therapy of a number of neuropsychiatric and endocrine disorders. For instance, all receptor-based antiparkinsonian drugs work via stimulating the […] DAR subtype whereas all FDA-approved antipsychotic agents are antagonists of this receptor. […] There are three different types of allosteric modulators that we are seeking, two of which will stimulate or augment receptor signaling, allosteric agonists and potentiators, while the third, allosteric antagonists, will attenuate receptor signaling. The present primary screening assay measures compound agonism by tracking calcium flux in a […], inducible Hek293 Trex D1 cell line.
# Freshly passaged cells are plated in 1536 well black, clear bottom plates at a density of 4000 cells/well in 3 ul of complete media containing 1x tetracycline inducer. After an overnight incubation at 30 C in 5% CO2, cells are loaded with 2 ul of the no wash Calcium Assay Kit (ABD Bioquest) and incubated at room temperature for 30 to 90 minutes. A 10 cycle (1 second/cycle) baseline measurement is taken and then the FDSS online 1536 pintool delivers 23 nl of compound library (as well as dopamine controls) to the plate. The plate is measured for kinetically at 1 cycle/sec for 180 seconds and is considered to be the agonist portion of the assay (eg, compounds which activate a positive calcium response during this portion are flagged as potential agonists). Following the 180 second read, 1 ul of an EC20 of dopamine is delivered by an onboard pipette head. Measurements are taken kinetically for an additional 180 seconds.
# Potency means the concentration at half of the fitted maximal effect.
# D(1A) dopamine receptor (Homo sapiens), sequence (P21728 whole entry, looked up): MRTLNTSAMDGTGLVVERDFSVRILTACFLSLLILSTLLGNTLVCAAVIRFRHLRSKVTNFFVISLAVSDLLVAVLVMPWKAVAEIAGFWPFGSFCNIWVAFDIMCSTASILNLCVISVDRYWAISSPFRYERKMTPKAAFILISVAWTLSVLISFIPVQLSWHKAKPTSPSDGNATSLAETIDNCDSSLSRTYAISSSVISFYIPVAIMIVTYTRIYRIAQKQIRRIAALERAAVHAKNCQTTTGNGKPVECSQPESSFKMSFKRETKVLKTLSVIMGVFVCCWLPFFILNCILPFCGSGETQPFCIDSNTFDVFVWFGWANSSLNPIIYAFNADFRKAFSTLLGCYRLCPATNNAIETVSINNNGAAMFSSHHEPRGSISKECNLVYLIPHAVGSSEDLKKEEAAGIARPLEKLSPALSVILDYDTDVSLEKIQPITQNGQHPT
Compound,"activity, positive = potentiation",Potency
Nc1nc(Cl)nc2c1ncn2[C@@H]1O[C@H](CO)[C@@H](O)[C@H]1O,14.7% (inactive),
C=CC(=O)c1ccc(CCCCCC)cc1,-23% (inactive),
c1ccc(-c2ccccn2)nc1,-21.6% (inactive),
O=C1NC(=O)/C(=C/c2ccc(-c3ccc(F)cc3O)o2)S1,-49.2% (inactive),
CN1C2CC(OC(=O)[C@H](CO)c3ccccc3)CC1C1OC12 (stereo not given in full),16.9% (inactive),
N#C/C(=C\c1ccc(O)c(O)c1)C(=O)c1ccc(O)c(O)c1,4.4% (inactive),
N[C@@H](CC(=O)O)C(=O)O,-15.9% (inactive),
O=C1/C(=C/c2ccsc2)CC/C1=C\c1cccs1,11% (inactive),
CSc1ccccc1N1CCN(CCCCCC(=O)NC2CCCc3ccccc32)CC1 (stereo not given),-69.9% (inactive),
CC(C)NCC(O)COc1cccc2ccccc12 (stereo not given),6.68% (inactive),
NC[C@H]1O[C@@H](n2cnc3c(N)ncnc32)[C@H](O)[C@@H]1O,-6.25% (inactive),
CN1CCc2cccc3c2C1Cc1ccc(O)c(O)c1-3 (stereo not given),-64.3% (inactive),
COc1cc(C(O)CO)ccc1OS(=O)(=O)O (stereo not given),-0.842% (inactive),
CN(C)c1nc2c(Br)c(Br)c(Br)c(Br)c2[nH]1,-13.1% (inactive),
Oc1cc(O)cc(/C=C/c2ccc(O)c(O)c2)c1,,580 nM (active)
O=c1[nH]c2cc(C(F)(F)F)ccc2n1-c1cc(C(F)(F)F)ccc1O,-10.7% (inactive),
CN=c1nc(-c2ccccc2)n(-c2ccccc2)s1,-20.8% (inactive),
CN1CCc2cc(O)c(O)cc2C(c2ccccc2)C1 (stereo not given),-86% (inactive),
COc1cc(SC)ccc1C(=O)N1CCC(Cc2ccccc2)CC1,3.88% (inactive),
CNC(=O)[C@H]1O[C@@H](n2cnc3c(NCc4ccc(N)cc4)ncnc32)[C@H](O)[C@@H]1O,-4.77% (inactive),

Compound,"activity, positive = potentiation",Potency
CCCCC#Cc1nc(NC)c2ncn([C@@H]3O[C@H](CO)[C@@H](O)[C@H]3O)c2n1,28.3% (inactive),
Nc1nc(Cl)nc2c1ncn2[C@@H]1O[C@H](COP(=O)(O)OP(=O)(O)OP(=O)(O)O)[C@@H](O)[C@H]1O,29.1% (inactive),
CNc1ncnc2c1ncn2[C@@H]1O[C@H](CO)[C@@H](O)[C@H]1O,-6.33% (inactive),
NS(=O)(=O)C#Cc1ccccc1,20.9% (inactive),
NC(=O)C(=O)O,16.8% (inactive),
C=C[C@@H]1CN2CC[C@@H]1C[C@H]2[C@H](O)c1ccnc2ccc(OC)cc12,-1.79% (inactive),
N=C(N)SCCc1ccc(CCSC(=N)N)cc1,10.8% (inactive),
CC[C@@H](C)[C@H]1O[C@]2(CC[C@H]1C)C[C@@H]1C[C@@H](CC=C(C)[C@@H](O[C@H]3C[C@H](OC)[C@@H](O[C@H]4C[C@H](OC)[C@@H](O)[C@H](C)O4)[C@H](C)O3)[C@@H](C)C=CC=C3CO[C@@H]4[C@H](O)C(C)=C[C@@H](C(=O)O1)[C@]34O)O2,,2060 nM (active)
Cc1cc(NC(=O)Nc2ccc3c(ccn3C)c2)sn1,-43.8% (inactive),
Brc1c(Br)c(Br)c2n[nH]nc2c1Br,-9.44% (inactive),
Nc1nc(Nc2ccccc2)nc2c1ncn2[C@@H]1O[C@H](CO)[C@@H](O)[C@H]1O,15.6% (inactive),
Oc1ccc(C2CNCc3sccc32)cc1O (stereo not given),-55.5% (inactive),
NC(N)=NC(=O)c1nc(Cl)c(N2CCCCCC2)nc1N,-12.8% (inactive),
OC[C@H]1O[C@@H](n2cnc3c(NC4CCCCC4)ncnc32)[C@H](O)[C@@H]1O,-3.88% (inactive),
CCOC(=O)C1=C(C)NC(C)=C(C(=O)OCC)C1c1c(F)c(F)c(F)c(F)c1F,-5.37% (inactive),
COc1cccc(C(=O)NCCN2CCN(c3ccc(Cl)cc3)CC2)c1,18.3% (inactive),
Cc1cc2c(cc1Cl)N(C(=O)Nc1ccc(Oc3cccnc3C)nc1)CC2,-84.4% (inactive),
O=C1O/C(=C/Br)CCC1c1cccc2ccccc12 (stereo not given),8.26% (inactive),
Cc1ccc(S(=O)(=O)/C=C/C#N)cc1,-11.6% (inactive),
O=C(O)[C@@H]1C[C@H](C(=O)O)N1,9.74% (inactive),
